In PubChem BioAssay (NCATS):
“And” between values parts separate entries of the source, which are not always exact repeats. Equal entries are not always repeated. Results filed as inconclusive are left out. A call without a number means that no potency is given here. The source made the active and inactive calls. Unless noted, the call rests on the fitted dose curve; in most records, active means well fitted curve in the direction sought with a large enough effect; inconclusive means small, poorly fitted or top-dose-only effect, or another doubt; inactive means no such curve, though single readings can be large; an effect the other way counts as inactive or inconclusive.

What was measured:
[1] = molecular target: Luciferin 4-monooxygenase (Photinus pyralis) (UniProt P08659); test: Biochemical firefly luciferase enzyme assay for NPC (AID 624030); further: nearly all actives have a fitted effect of over 70% in size; further: potency means the concentration at half of the fitted maximal effect;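 on activity change, negative = inhibition: purified P. pyralis luciferase at 10 nM with luciferin and ATP substrate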; conditions: purified P. pyralis luciferase, luminescence, 5 min; series mostly up to 58.6 µM
How it was run: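 Purified P. pyralis luciferase at 10 nM in 50 mM Tris Acetate (final), luminescence read within 5 minutes of enzyme addition to compounds. Activity normalised to PTC124 versus DMSO; concentration-response curves classed by r2, magnitude and activity.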

[2] = qHTS Assay for Lipid Storage Modulators (AID 1519; calls by dose curve); conditions: Drosophila S3 cells, BODIPY lipid droplet/cell ratio, laser cytometry, cells loaded with oleic acid; for activity change, negative = inhibition: at 57.5 µM (top of the series)
How it was run: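 Cells seeded at 5,000 per well were treated with compounds over a concentration series and loaded with oleic acid (400 uM, as added). Lipid droplet fluorescence (488 nm excitation, 500-530 nm channel) was read by laser-scanning cytometry and normalized to 20 uM Triacsin C.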

[3] = Cytotoxicity counterscreen for inhibitors of SARS-CoV-2 cell entry (AID 1645845; calls by dose curve; further: nearly all actives have a fitted effect of over 50% in size); conditions: cell viability (SARS-CoV-2 entry assay cells); series mostly up to 57.1 µM
How it was run: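 Counterscreen run in the same HEK293-ACE2 line as the pseudotyped-particle entry assay, without particles. Viability after 48 h at 37 C was read as ATP luminescence, scaled between cell-containing and cell-free wells.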

[4] = Primary qHTS to identify inhibitors of SARS-CoV-2 cell entry (AID 1645846; calls by dose curve; further: nearly all actives have a fitted effect of over 45% in size); conditions: SARS-CoV-2 pseudovirus cell entry assay, luminescence; activity change, negative = inhibition: at 57.1 µM (top of the series) unless noted; series mostly up to 57.1 µM
How it was run: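 HEK293 cells stably expressing human ACE2, pre-treated 1 h with compound, then infected with MLV particles pseudotyped with Wuhan-Hu-1 spike (C-terminal 19-aa truncation). Luciferase luminescence after 48 h at 37 °C, normalised to spike PP and bald PP.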

[5] = molecular target: Cytochrome P450 2D6 (Homo sapiens) (UniProt P10635); test: Cytochrome P450 family 2 subfamily D member 6 (CYP2D6) small molecule antagonists: luciferase biochemical (cell-free) qHTS assay (AID 1645840; active means well fitted curve in the direction sought with a large enough effect in the repeat runs; an effect the other way counts as inactive or inconclusive; further: nearly all actives have a fitted effect of over 55% in size; further: potency means the concentration at half of the fitted maximal effect); conditions: P450-Glo CYP2D6 enzyme, luciferin luminescence, 1 h; series mostly up to 57.4 µM
How it was run: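 P450-Glo CYP2D6 system: proluciferin substrate converted by enzyme to luciferin, read by luminescence proportional to activity. Enzyme-substrate mix with compound 10 min at room temperature, then NADPH regeneration 1 h before detection reagent.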

[6] = molecular target: Cytochrome P450 2C9 (Homo sapiens) (UniProt P11712); test: Cytochrome P450 family 2 subfamily C member 9 (CYP2C9) small molecule antagonists: luciferase biochemical (cell-free) qHTS assay (AID 1645842; active means well fitted curve in the direction sought with a large enough effect in the repeat runs; an effect the other way counts as inactive or inconclusive; further: nearly all actives have a fitted effect of over 55% in size; further: potency means the concentration at half of the fitted maximal effect); conditions: P450-Glo CYP2C9 enzyme assay, luciferin luminescence; series mostly up to 57.4 µM
How it was run: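 P450-Glo CYP2C9 system: proluciferin substrate with enzyme in mix containing 0.4% BSA, 10 min at room temperature, then NADPH regeneration solution added and incubated 1 h at 37C. Detection reagent stopped reaction; luminescence read after 20 min as RLU.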

[7] = Primary qHTS for inhibitors of nuclear receptor binding SET domain protein 2 (NSD2) in an RCH-ACV wild type WT cells (2C) (AID 1645877); conditions: RCH-ACV (leukaemia line) NSD2 WT (2C) viability, CellTiter-Glo, 72 h; series mostly up to 44.9 µM; further: potency means the concentration at half of the fitted maximal effect; nearly all actives have a fitted effect of over 70% in size
[8] = tested on: Zika virus NS2B-NS3 protease (unlinked complex); test: Primary screen GU Rhodamine qHTS for Zika virus inhibitors: Unlinked NS2B-NS3 protease assay (AID 1347159); conditions: Recombinant ZIKV NS2B-NS3 protease, Rhodamine110 substrate fluorescence; series mostly up to 107 µM; further: nearly all actives have a fitted effect of over 60% in size
How it was run: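 Buffer 10 mM Tris-HCl pH 8.0, 0.01% Tween 20. Unlinked protease 25 nM; compound preincubation 15 min, RT, protected from light. Substrate Rhod110, 1.5 microM; ~15% conversion in 15 min.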

[9] = tested on: CAOV3; test: Primary qHTS to identify gynecologic anti-cancer compounds using libraries of approved drugs and bioactive compounds (AID 1345084); conditions: Gynecologic cancer cell panel viability, ATPlite luminescence, 48 h; series mostly up to 57.5 µM; further: nearly all actives have a fitted effect of over 55% in size
How it was run: (§1)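 In this quantitative HTS, cell killing is estimated from loss of ATP-dependent luciferase light. Cells see five compound concentrations over a 48 h exposure.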

[10] = tested on: Es-2; test: as above; conditions: Gynecologic cancer cell panel viability, ATPlite luminescence, 48 h; series mostly up to 57.5 µM
How it was run: as §1

[11] = tested on: HeLa; test: as above; conditions: Gynecologic cancer cell panel viability, ATPlite luminescence, 48 h; series mostly up to 57.5 µM
How it was run: as §1

[12] = tested on: Hek293T; test: as above; conditions: Gynecologic cancer cell panel viability, ATPlite luminescence, 48 h, control line for the selectivity index; series mostly up to 57.5 µM
How it was run: as §1

[13] = tested on: PA-1; test: as above; conditions: Gynecologic cancer cell panel viability, ATPlite luminescence, 48 h; series mostly up to 57.5 µM
How it was run: as §1

[14] = tested on: SKOV3; test: as above; conditions: Gynecologic cancer cell panel viability, ATPlite luminescence, 48 h; series mostly up to 57.5 µM
How it was run: as §1

[15] = tested on: Tov112D; test: as above; conditions: Gynecologic cancer cell panel viability, ATPlite luminescence, 48 h; series mostly up to 57.5 µM
How it was run: as §1

[16] = tested on: NIH3T3; test: Cytotoxic Profiling of Annotated Libraries Using Quantitative High-Throughput Screening (AID 1296008); conditions: Five cell lines viability, CellTiter-Glo ATP luminescence, 48-72 h; max response: stronger effect = lower value; further: potency means the concentration at half of the fitted maximal effect; nearly all actives have a fitted effect of over 60% in size
How it was run: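 Cells exposed to compounds for 48 or 72 hr at 37 degrees Celsius. Viability read as ATP-coupled luminescence with CellTiter-Glo after 10 min at room temperature.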

[17] = tested on: C33A; test: Primary qHTS to identify gynecologic anti-cancer compounds using libraries of approved drugs and bioactive compounds (AID 1345084); conditions: Gynecologic cancer cell panel viability, ATPlite luminescence, 48 h; series mostly up to 57.5 µM; further: nearly all actives have a fitted effect of over 55% in size
How it was run: as §1

[18] = measured here: cell count channel max response
[19] = measured here: lipid channel max response

Chain of Cytochrome P450 2D6 (Homo sapiens) (P10635 whole entry, looked up): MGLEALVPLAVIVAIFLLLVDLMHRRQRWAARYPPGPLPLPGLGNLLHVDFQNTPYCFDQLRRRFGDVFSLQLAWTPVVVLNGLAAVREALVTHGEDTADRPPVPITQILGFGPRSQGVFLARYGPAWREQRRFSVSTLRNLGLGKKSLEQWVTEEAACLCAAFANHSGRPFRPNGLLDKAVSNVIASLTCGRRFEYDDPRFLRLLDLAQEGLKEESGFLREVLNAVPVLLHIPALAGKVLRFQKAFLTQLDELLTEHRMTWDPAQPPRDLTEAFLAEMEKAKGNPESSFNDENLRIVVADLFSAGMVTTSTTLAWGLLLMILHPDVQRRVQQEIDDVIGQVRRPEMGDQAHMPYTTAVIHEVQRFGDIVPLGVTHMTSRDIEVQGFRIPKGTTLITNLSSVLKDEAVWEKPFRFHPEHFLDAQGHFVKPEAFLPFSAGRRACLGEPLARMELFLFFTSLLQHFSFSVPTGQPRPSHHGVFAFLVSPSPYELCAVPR
Chain of Cytochrome P450 2C9 (Homo sapiens) (P11712 whole entry, looked up): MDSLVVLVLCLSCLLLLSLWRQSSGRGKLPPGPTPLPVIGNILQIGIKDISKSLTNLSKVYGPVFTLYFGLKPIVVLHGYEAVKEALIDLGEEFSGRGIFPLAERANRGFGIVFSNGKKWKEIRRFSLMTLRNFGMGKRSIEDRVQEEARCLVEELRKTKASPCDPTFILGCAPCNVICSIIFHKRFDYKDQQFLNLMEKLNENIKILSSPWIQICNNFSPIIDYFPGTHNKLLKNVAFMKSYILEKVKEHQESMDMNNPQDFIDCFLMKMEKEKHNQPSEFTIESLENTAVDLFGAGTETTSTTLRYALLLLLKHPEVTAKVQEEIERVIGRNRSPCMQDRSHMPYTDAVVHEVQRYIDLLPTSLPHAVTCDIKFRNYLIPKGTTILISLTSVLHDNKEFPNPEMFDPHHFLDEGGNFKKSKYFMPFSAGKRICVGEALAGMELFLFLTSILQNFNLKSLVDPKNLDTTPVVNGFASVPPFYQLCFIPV
Chain of Luciferin 4-monooxygenase (Photinus pyralis) (P08659 whole entry, looked up): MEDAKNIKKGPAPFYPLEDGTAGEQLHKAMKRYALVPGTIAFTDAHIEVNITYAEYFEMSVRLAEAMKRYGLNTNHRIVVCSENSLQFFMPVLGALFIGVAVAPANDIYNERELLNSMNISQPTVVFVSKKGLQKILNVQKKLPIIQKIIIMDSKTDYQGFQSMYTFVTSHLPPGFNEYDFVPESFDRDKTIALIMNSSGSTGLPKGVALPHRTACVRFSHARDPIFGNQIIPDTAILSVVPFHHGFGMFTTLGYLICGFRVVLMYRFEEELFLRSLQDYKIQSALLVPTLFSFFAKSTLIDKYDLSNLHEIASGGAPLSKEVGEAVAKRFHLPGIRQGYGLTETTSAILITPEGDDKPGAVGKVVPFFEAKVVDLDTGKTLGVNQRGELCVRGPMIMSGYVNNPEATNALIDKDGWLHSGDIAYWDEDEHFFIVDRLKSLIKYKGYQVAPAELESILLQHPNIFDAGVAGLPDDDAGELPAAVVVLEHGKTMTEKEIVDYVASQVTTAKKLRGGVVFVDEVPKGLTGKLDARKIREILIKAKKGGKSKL

Oc1cc[c]([Hg][Cl])cc1
Potency [1]: 8.09 µM (active) and 9.07 µM (active)

CCN(CC)/[N+]([O-])=N/O
activity change, negative = inhibition [2]: 8.09% (inactive)
max response [2, 18]: -15%
max response [2, 19]: -4.74%
Potency [1]: inactive

C/C=C(\CC)C(=O)NC(N)=O
Potency [1]: inactive

CNC(C)Cc1ccccc1 (centres undefined)
Potency [1]: inactive

OCCN(CCO)CCO
Potency [1]: inactive
Potency [3]: inactive
activity change, negative = inhibition [4]: -24%

CCOc1cc(C=O)ccc1O
Potency [1]: inactive
Potency [5]: inactive
Potency [6]: inactive

O=C1CN=C(c2ccccc2)c2cc(Cl)ccc2N1
Potency [1]: inactive

CC(N)Cc1ccc2c(c1)OCO2 (centres undefined)
Potency [1]: inactive

COC(=O)c1ccccc1C(=O)OC
Potency [1]: inactive
Potency [5]: inactive
Potency [6]: inactive

CNC(C)CC1CCCCC1 (centres undefined)
Potency [1]: inactive
Potency [3]: inactive
activity change, negative = inhibition [4]: -28.6% [at 85.7 µM]

Cc1ccc2c(c1)[C@]13CCCC[C@@H]1[C@H](C2)N(C)CC3
Potency [3]: inactive

CN1CC[C@@]23CCCC[C@@H]2[C@@H]1Cc1ccc(O)cc13
Potency [1]: inactive

O=C(O)CCCO
Potency [1]: inactive

CC(=O)[C@@]1(O)CC[C@H]2[C@@H]3CCC4=CC(=O)CC[C@]4(C)C3(F)[C@@H](O)C[C@@]21C (some centres undefined)
Potency [3]: inactive
activity change, negative = inhibition [4]: -3.62%

C=CCC1([C@@H](C)CCC)C(=O)NC(=O)NC1=O
Potency [1]: inactive

CCCSc1cc(OC)c(CCN)cc1OC
Potency [1]: inactive

Fc1cc(F)c2c(c1)[C@H]1C=CC[C@H]1C(c1cccnc1)N2 (some centres undefined)
Potency [7]: 8.17 µM (active)

C[N+](C)(C)CC(=O)[O-]
activity change, negative = inhibition [2]: 3.78% (inactive)
max response [2, 18]: 0.576%
max response [2, 19]: 6.22%
Potency [1]: inactive

CCOC(=O)C1(c2ccccc2)CCCN(C)CC1 (centres undefined)
Potency [1]: inactive
Potency [3]: inactive
activity change, negative = inhibition [4]: -23.2%

CCCCNC(C)(C)[P+](=O)O
Potency [5]: inactive
Potency [6]: inactive

COc1cc(C[C@H](C)N)c(OC)cc1Br
Potency [1]: inactive

N#Cc1ccc(N2CCN(C(=O)COc3ccc4[nH]cc(CCN)c4c3)CC2)cc1
Potency [8]: inactive
Potency [5]: 19 µM (active)
Potency [6]: 1.69 µM (active)
Potency [9]: inactive
Potency [10]: inactive
Potency [11]: inactive
Potency [12]: inactive
Potency [13]: inactive
Potency [14]: inactive
Potency [15]: inactive

Clc1ccc([C@@H]2C[C@H]3CC[C@@H]2N3)cn1
activity change, negative = inhibition [2]: -3.65% (inactive)
max response [2, 18]: 0.171%
max response [2, 19]: -1.79%

O=P1(N(CCCl)CCCl)NC(OO)CCO1 (centres undefined)
Potency [1]: inactive

COC(=O)[C@H]1[C@@H](OC(=O)c2ccccc2)C[C@@H]2CC[C@H]1N2C
Potency [3]: inactive
activity change, negative = inhibition [4]: -14.7% [at 114 µM]

Cc1nnc2n1-c1sc(Br)cc1C(c1ccccc1Cl)=NC2
Potency [1]: inactive

CN1CCN=C(c2ccccc2)c2cc(Cl)ccc21
Potency [1]: inactive

CC1=CC(=O)[C@@H](O)[C@]2(C)C3[C@@H](O)[C@@H]4OC(=O)[C@@H]([C@H]4C)[C@]3(C)C(=O)[C@H](O)[C@@H]12 (some centres undefined)
Potency [8]: inactive
Potency [16]: 2.55 µM (active)
Potency [17]: inactive
Potency [9]: inactive
Potency [11]: inactive
Potency [14]: inactive

CC(C)=CCN1CC[C@]2(C)c3cc(O)ccc3C[C@H]1[C@H]2C
activity change, negative = inhibition [4]: -30.2% [at 114 µM]
